Source: PubChem BioAssay
Activity calls are given as the source filed them. How the calls were made is not given here.

Biological target: Pantothenate synthetase (Mycobacterium tuberculosis (strain ATCC 25618 / H37Rv)) (UniProt P9WIL5)
Experiment: Coupled enzyme confirmation of inhibitors against recombinant Mtb PanC (AID 375);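 further: 0% = full reaction with vehicle and 100% = no enzyme background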
Conditions: coupled enzyme assay; at 10 µM, stronger effect = higher value

Pantothenate synthetase (Mycobacterium tuberculosis (strain ATCC 25618 / H37Rv)), sequence (P9WIL5 whole entry, looked up): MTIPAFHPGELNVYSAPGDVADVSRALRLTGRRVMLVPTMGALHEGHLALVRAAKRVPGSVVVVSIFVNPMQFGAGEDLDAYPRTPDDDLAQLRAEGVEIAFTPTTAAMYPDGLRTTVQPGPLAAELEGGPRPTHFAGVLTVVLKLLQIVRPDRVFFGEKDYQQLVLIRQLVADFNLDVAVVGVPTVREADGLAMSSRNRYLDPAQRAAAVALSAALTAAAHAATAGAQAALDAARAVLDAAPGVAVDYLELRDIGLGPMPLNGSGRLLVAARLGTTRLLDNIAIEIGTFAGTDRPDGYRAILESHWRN

Row | Compound | inhibition
1 | CCCCCC(=O)N(CN1C(=O)CCC1=O)c1ccccc1 | 5% (inactive)
2 | CCOC(=O)CNC(=O)Nc1nnc(-c2ccc(OCC)cc2)o1 | 5% (inactive)
3 | Oc1ccc2ccccc2c1CN1CCN(c2ccccc2F)CC1 | 1% (inactive)
4 | CN1CCN(c2ccc(Cl)cc2NC(=O)c2cccc(S(=O)(=O)N(C)C)c2)CC1 | 1% (inactive)
5 | CCOC(=O)c1cc2sccc2n1CC(=O)Nc1ccc2c(c1)OCCO2 | 0% (inactive)
6 | O=C(Nc1sc2c(c1C(=O)NCc1ccco1)CCCC2)c1ccc2c(c1)OCO2 | 1% (inactive)
7 | COc1ccc(Br)cc1C(=O)Nc1nnn(C)n1 | 0% (inactive)
8 | COC(=O)c1ccccc1S(=O)(=O)N(CCCN1CCOCC1)Cc1cccs1 | 0% (inactive)
9 | O=C(O)c1ccc2c(c1)C(=O)N(c1ccc(Cl)cn1)C2=O | 8% (inactive)
10 | COC(=O)C1=C(C)NC(=O)C1(NC(=O)c1cccnc1)C(F)(F)F (stereo not given) | 0% (inactive)
11 | OCc1nc2ccccc2n1CC(O)Cn1ccc2ccccc21 (stereo not given) | 1% (inactive)
12 | CC(C)CCN(C)C1CCN(S(=O)(=O)c2ccc(F)cc2)CC1 | 0% (inactive)
13 | CC1CCc2nc(NC(=O)CN3CCN(Cc4ccc5c(c4)OCO5)CC3)sc2C1 (stereo not given) | 0% (inactive)
14 | O=C1CCCCCN1CSc1nc2ccccc2s1 | 0% (inactive)
15 | COc1ccc2c(c1OC)C(=O)O[C@@H]2[C@H]1c2c(cc3c(c2OC)OCO3)CCN1C | 0% (inactive)
16 | Cc1ccc(C)c2[nH]c(=O)c(CCNC(=O)c3ccc(Br)o3)cc12 | 0% (inactive)
17 | CCCCCCn1c(CN2CCN(Cc3ccccc3)CC2)nc2c1c(=O)n(C)c(=O)n2C | 10% (inactive)
18 | COc1ccc(OC)c(Nc2nc(-c3sc(N)nc3C)cs2)c1 | 0% (inactive)
19 | COC(=O)c1cc2ccsc2n1CC(=O)Nc1cc(C)cc(C)c1 | 0% (inactive)
20 | N[C@@H](C(=O)N[C@@H]1C(=O)N2C(C(=O)O)=C(Cl)CS[C@H]12)c1ccccc1 | 2% (inactive)

Row | Compound | inhibition
21 | O=C(CCn1c(=O)sc2ccccc21)Nc1cccnc1 | 6% (inactive)
22 | Cc1nc(N2CCc3ccccc32)[nH]c(=O)c1CCC(C)C | 0% (inactive)
23 | Cc1cc(C)nc(-n2nc(C)cc2NC(=O)c2ccc(Br)o2)n1 | 0% (inactive)
24 | CC1CCN(CCCNC(=O)c2coc3nc4ccccc4nc23)CC1 | 1% (inactive)
25 | CC(Oc1ccccc1)C(=O)NC1CC(C)(C)NC(C)(C)C1 (stereo not given) | 0% (inactive)
26 | Cn1c(NC(=O)c2cccc(Cn3cc(Cl)cn3)c2)nc2ccccc21 | 8% (inactive)
27 | CC(=O)NC(CCS(C)(=O)=O)C(=O)Nc1cccc(C)c1C (stereo not given) | 0% (inactive)
28 | Cc1csc2nc3ccccc3c(=O)n12 | 11% (inactive)
29 | CC1(C)Cc2noc(N)c2C(C)(C)N1OC(=O)c1ccco1 | 0% (inactive)
30 | Cc1ccccc1C1CC(c2ccccc2)Nc2ncnn21 (stereo not given) | 12% (inactive)
31 | Cc1ccc(S(=O)(=O)N(CC(=O)N2CCC(C(N)=O)CC2)c2cccc(C(F)(F)F)c2)cc1 | 0% (inactive)
32 | CCCCNC(=O)c1nnn(-c2ccccc2)c1N | 0% (inactive)
33 | O=C(C1CCC1)N1CCc2cc(S(=O)(=O)N3CCc4ccccc4C3)ccc21 | 7% (inactive)
34 | CCCn1c(O)c(CN2CCCC(C)C2)c(C)c(C#N)c1=O (stereo not given) | 10% (inactive)
35 | CCOC(=O)Cn1c(=N)n(CCOc2cccc(C)c2)c2ccccc21 | 0% (inactive)
36 | Cc1ccc2nc(C(F)(F)F)c(C#N)c(N)c2c1 | 7% (inactive)
37 | COc1cccc(C2C(C#N)=C(N)OC3=C2C(=O)CCC3)c1OC(=O)c1ccco1 (stereo not given) | 13% (inactive)
38 | CCN(CC)c1nc2cc(OC)ccc2cc1C#N | 0% (inactive)
39 | O=C(CSc1nccn1Cc1ccccc1)Nc1nccs1 | 0% (inactive)
40 | Cc1nc(CNS(=O)(=O)c2ccc3c(c2)OCCO3)cs1 | 0% (inactive)
